Compounds without any hit were thinned out: in the full panel of roughly 79,000, 15% have a hit. Unmarked numbers belong to inactive results. Calls of active or inactive are those of the source. Rule as the data show it: active = growth inhibition above about 70%; inactive = the rest.
Tests used:
[1] = NCI Yeast Anticancer Drug Screen. Data for the rad52 strain (AID 147);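 also: 0% = growth of vehicle-treated control cultures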; conditions: S. cerevisiae rad52 mutant growth inhibition, active compounds read high
Outline: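 Read-out: growth inhibition versus vehicle-treated controls. Cells were a DNA repair-deficient yeast strain treated with compounds.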

[2] = NCI Yeast Anticancer Drug Screen. Data for the wt1 strain (AID 149);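 also: 0% = growth of vehicle-treated wt1 cultures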; conditions: S. cerevisiae wt1 strain (SPY 50644) growth inhibition, active compounds read high
Outline: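 Each compound is tested on wt1 yeast and the loss of growth versus vehicle gives the inhibition value.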

[3] = NCI Yeast Anticancer Drug Screen. Data for the rad50EPP+ strain (AID 151);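 also: 0% = growth of vehicle-treated control cultures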; conditions: S. cerevisiae rad50 mutant strain, active compounds read high
Outline: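 Growth inhibition read against vehicle controls in rad50EPP+ yeast, a strain altered in DNA damage repair, after compound exposure.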

[4] = NCI Yeast Anticancer Drug Screen. Data for the mgt1 strain (AID 153); conditions: S. cerevisiae mgt1 mutant growth inhibition, active compounds read high
Outline: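 mgt1 yeast grown with test compound; read-out is growth inhibition versus vehicle-treated cultures.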

[5] = NCI Yeast Anticancer Drug Screen. Data for the rad50 strain (AID 155);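 also: 0% = growth of vehicle-only cultures of the same strain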; conditions: S. cerevisiae rad50 strain growth inhibition, active compounds read high
Outline: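 Vehicle-treated cultures provide the reference for the growth inhibition reported for compound-exposed, repair-deficient yeast.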

[6] = NCI Yeast Anticancer Drug Screen. Data for the mec2-1 strain (AID 157); conditions: S. cerevisiae mec2-1 strain, active compounds read high
Outline: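 Yeast mec2-1 mutant treated with compound. Readout: growth inhibition vs vehicle controls.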

[7] = NCI Yeast Anticancer Drug Screen. Data for the rad14 strain (AID 159);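 also: 0% = growth of vehicle-treated control cultures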; conditions: S. cerevisiae rad14 strain growth inhibition, active compounds read high
Outline: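 Inhibition of growth is reported for a repair-deficient yeast mutant following compound treatment, calculated relative to cultures that received vehicle.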

[8] = NCI Yeast Anticancer Drug Screen. Data for the sgs1 mgt1 strain (AID 161);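 also: 0% = growth of cultures given vehicle only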; conditions: S. cerevisiae sgs1 mgt1 strain, active compounds read high
Outline: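 Inhibition of yeast growth, normalised to vehicle-treated controls, is reported for a strain bearing genetic alterations in DNA damage repair.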

[9] = NCI Yeast Anticancer Drug Screen. Data for the CLN2oe strain (AID 163);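 also: 0% = growth of vehicle-only control cultures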; conditions: S. cerevisiae CLN2oe strain, active compounds read high
Outline: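 Read-out: yeast growth inhibition, expressed relative to vehicle-only controls. The strain bears an engineered cell-cycle alteration.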

[10] = NCI Yeast Anticancer Drug Screen. Data for the cln2 rad14 strain (AID 165);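 also: 0% = growth equal to vehicle treated cultures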; conditions: S. cerevisiae cln2 rad14 strain, active compounds read high
Outline: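 cln2 rad14 yeast strain; compound exposure; growth inhibition read vs vehicle controls.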

[11] = NCI Yeast Anticancer Drug Screen. Data for the bub3 strain (AID 167); conditions: S. cerevisiae bub3 mutant strain, active compounds read high
Outline: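 Mutant yeast screening strain plus compound; vehicle-treated cultures serve as the 0% inhibition reference.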

[12] = NCI Yeast Anticancer Drug Screen. Data for the mlh1 strain (AID 171);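 also: 0% = growth of vehicle-treated control cultures of the same strain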; conditions: S. cerevisiae mlh1 strain growth inhibition, active compounds read high
Outline: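 Read-out: growth inhibition versus vehicle controls. Strain: engineered yeast with a defined DNA repair or cell cycle defect, compound-treated.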

[13] = NCI Yeast Anticancer Drug Screen. Data for the sgs1 strain (AID 173);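 also: 0% = growth of vehicle-only control cultures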; conditions: S. cerevisiae sgs1 mutant, active compounds read high
Outline: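 Read-out: yeast growth inhibition relative to vehicle controls, following compound exposure of a strain with a defined DNA repair/cell cycle alteration.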

[14] = NCI Yeast Anticancer Drug Screen. Data for the mlh1 rad18 strain (AID 175); conditions: S. cerevisiae mlh1 rad18 strain growth inhibition, active compounds read high
Outline: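 Yeast w/ defined DNA-repair lesions; compound exposure; growth vs vehicle controls → % inhibition.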

[15] = NCI Yeast Anticancer Drug Screen. Data for the rad18 strain (AID 177); conditions: S. cerevisiae rad18 mutant growth inhibition, active compounds read high
Outline: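 Readout: growth inhibition vs vehicle controls. Cells: genetically altered yeast strain, DNA repair defect.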

[16] = at 5.0 µM (retest, dose inferred, filed as 0.5)
[17] = at 50.0 µM (retest, dose inferred, filed as 5.0)

SMILES: Clc1cc(-c2ccccc2)nc2ccccc12
- growth inhibition ([1]; at 1.2 µM): 6%
- growth inhibition ([1]; at 3.7 µM): -1%
- growth inhibition ([1]; at 11.0 µM): 0%
- growth inhibition ([1]; at 33.0 µM): 34%
- growth inhibition ([1]; at 100.0 µM): 75% (active)
- growth inhibition ([2]; at 1.2 µM): -10%
- growth inhibition ([2]; at 3.7 µM): -15%
- growth inhibition ([2]; at 11.0 µM): -17%
- growth inhibition ([2]; at 33.0 µM): 24%
- growth inhibition ([2]; at 100.0 µM): 71% (active)
- growth inhibition ([3]; at 1.2 µM): 7%
- growth inhibition ([3]; at 3.7 µM): 27%
- growth inhibition ([3]; at 11.0 µM): 56%
- growth inhibition ([3]; at 33.0 µM): 77% (active)
- growth inhibition ([3]; at 100.0 µM): 90% (active)
- growth inhibition ([4]; at 1.2 µM): 13%
- growth inhibition ([4]; at 3.7 µM): 32%
- growth inhibition ([4]; at 11.0 µM): 36%
- growth inhibition ([4]; at 33.0 µM): 80% (active)
- growth inhibition ([4]; at 100.0 µM): 97% (active)
- growth inhibition ([5]; at 1.2 µM): 6%
- growth inhibition ([5]; at 3.7 µM): 10%
- growth inhibition [5, 16]: 68%
- growth inhibition ([5]; at 11.0 µM): 2%
- growth inhibition ([5]; at 33.0 µM): 36%
- growth inhibition [5, 17]: 90% (active)
- growth inhibition ([5]; at 50.0 µM): 75.3% (active)
- growth inhibition ([5]; at 100.0 µM): 81% (active)
- growth inhibition ([6]; at 1.2 µM): -18%
- growth inhibition ([6]; at 3.7 µM): -8%
- growth inhibition [6, 16]: 77% (active)
- growth inhibition ([6]; at 11.0 µM): -14%
- growth inhibition ([6]; at 33.0 µM): 33%
- growth inhibition [6, 17]: 92% (active)
- growth inhibition ([6]; at 50.0 µM): 44.4%
- growth inhibition ([6]; at 100.0 µM): 86% (active)
- growth inhibition ([7]; at 1.2 µM): 1%
- growth inhibition ([7]; at 3.7 µM): 2%
- growth inhibition ([7]; at 11.0 µM): 1%
- growth inhibition ([7]; at 33.0 µM): 46%
- growth inhibition ([7]; at 100.0 µM): 91% (active)
- growth inhibition [8, 16]: -23%
- growth inhibition [8, 17]: 88% (active)
- growth inhibition ([9]; at 1.2 µM): 5%
- growth inhibition ([9]; at 3.7 µM): 3%
- growth inhibition ([9]; at 11.0 µM): -8%
- growth inhibition ([9]; at 33.0 µM): 28%
- growth inhibition ([9]; at 100.0 µM): 54%
- growth inhibition [10, 16]: 40%
- growth inhibition [10, 17]: 82% (active)
- growth inhibition ([11]; at 1.2 µM): 11%
- growth inhibition ([11]; at 3.7 µM): 23%
- growth inhibition [11, 16]: 27%
- growth inhibition ([11]; at 11.0 µM): 34%
- growth inhibition ([11]; at 33.0 µM): 60%
- growth inhibition [11, 17]: 93% (active)
- growth inhibition ([11]; at 100.0 µM): 93% (active)
- growth inhibition ([12]; at 1.2 µM): 20%
- growth inhibition ([12]; at 3.7 µM): 27%
- growth inhibition ([12]; at 11.0 µM): 24%
- growth inhibition ([12]; at 33.0 µM): 61%
- growth inhibition ([12]; at 100.0 µM): 95% (active)
- growth inhibition ([13]; at 1.2 µM): -9%
- growth inhibition ([13]; at 3.7 µM): -12%
- growth inhibition ([13]; at 11.0 µM): -9%
- growth inhibition ([13]; at 33.0 µM): 42%
- growth inhibition ([13]; at 100.0 µM): 82% (active)
- growth inhibition [14, 16]: 47%
- growth inhibition [14, 17]: 87% (active)
- growth inhibition ([14]; at 50.0 µM): 31.4%
- growth inhibition ([15]; at 1.2 µM): 16%
- growth inhibition ([15]; at 3.7 µM): 9%
- growth inhibition ([15]; at 11.0 µM): 25%
- growth inhibition ([15]; at 33.0 µM): 59%
- growth inhibition ([15]; at 100.0 µM): 91% (active)

— PubChem BioAssay (NCI)
